In PubChem BioAssay AID1159580 (chemical genetic matrix, 2015):
Values joined by “and” are separate entries in the source; they are usually repeats but may differ in a detail not shown here. Equal values may be shown once. Among all 5,500 compounds or so, about 2,000 (36%) were called active. Roughly 18% stayed inconclusive and do not appear here. No stated cut-off is given here; in the data, active means normalized growth mostly below about 0.91 (no sharp cut-off); inconclusive means no clear call, values can overlap the other calls; inactive means mostly above about 0.92. This is one part of the list.

Experiment: chemical genetic growth profiling, strain panel (AID 1159580);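 further: tested at 20 µM; growth read once vehicle control cultures reached saturation at 30 °C; 1 = growth at the plate median or of vehicle wells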
Conditions: S. cerevisiae deletion strains, growth OD

Measured: normalized growth

O=C(O)CN1C(=O)c2cccc3cccc(c23)C1=O
inactive: locus YAL013W, strain DEP1, stronger effect = lower value 1 | locus YAL021C, strain ccr4, stronger effect = lower value 0.956 | locus YAL026C, strain drs2, stronger effect = lower value 0.987 | locus YAL030W, strain snc1, stronger effect = lower value 0.986 | locus YBL061C, strain skt5, stronger effect = lower value 0.973 | locus YBR009C, strain hhf1, stronger effect = lower value 0.985 | locus YBR021W, strain FUR4, stronger effect = lower value 1 | locus YBR023C, strain chs3, stronger effect = lower value 0.976 | locus YBR171W, strain sec66, stronger effect = lower value 0.968 | locus YBR229C, strain ROT2, stronger effect = lower value 1.01 | locus YBR231C, strain swc5, stronger effect = lower value 0.986 | locus YBR279W, strain paf1, stronger effect = lower value 0.978 | locus YCL011C, strain gbp2, stronger effect = lower value 0.975 | locus YCL016C, strain dcc1, stronger effect = lower value 0.982 | locus YCL029C, strain bik1, stronger effect = lower value 0.978 | locus YCL061C, strain MRC1, stronger effect = lower value 0.985 | locus YCL069W, strain vba3, stronger effect = lower value 0.99 | locus YCR088W, strain abp1, stronger effect = lower value 1.01 | locus YDL005C, strain med2, stronger effect = lower value 0.974 | locus YDL035C, strain GPR1, stronger effect = lower value 0.994 | locus YDL040C, strain nat1, stronger effect = lower value 0.982 | locus YDL074C, strain BRE1, stronger effect = lower value 1.05 | locus YDL101C, strain DUN1, stronger effect = lower value 1.01 | locus YDL134C, strain PPH21, stronger effect = lower value 0.994 | locus YDL185W, strain tfp1, stronger effect = lower value 0.964 | locus YDL192W, strain arf1, stronger effect = lower value 0.991 | locus YDR001C, strain nth1, stronger effect = lower value 0.979 | locus YDR069C, strain doa4, stronger effect = lower value 0.993 | locus YDR101C, strain arx1, stronger effect = lower value 0.998 | locus YDR137W, strain rgp1, stronger effect = lower value 0.938 | locus YDR159W, strain sac3, stronger effect = lower value 0.993 | locus YDR162C, strain NBP2, stronger effect = lower value 0.982 | locus YDR195W, strain ref2 1.01 | locus YDR297W, strain sur2, stronger effect = lower value 0.979 | locus YDR318W, strain mcm21, stronger effect = lower value 0.978 | locus YDR334W, strain swr1, stronger effect = lower value 0.967 | locus YDR335W, strain msn5, stronger effect = lower value 0.985 | locus YDR388W, stronger effect = lower value 0.994 | locus YDR392W, strain spt3, stronger effect = lower value 0.811 | locus YDR502C, strain sam2, stronger effect = lower value 0.998 | locus YEL003W, strain gim4, stronger effect = lower value 0.99 | locus YEL037C, strain rad23, stronger effect = lower value 0.982 | locus YEL061C, strain CIN8 (second series), stronger effect = lower value 0.974 | locus YEL061C, strain CIN8, stronger effect = lower value 1.01 | locus YER015W, strain faa2, stronger effect = lower value 0.998 | locus YER016W, strain bim1, stronger effect = lower value 0.996 | locus YER110C, stronger effect = lower value 0.977 | locus YER111C, strain swi4, stronger effect = lower value 0.975 | locus YER155C, strain BEM2 (second series), stronger effect = lower value 0.954 | locus YER155C, strain BEM2, stronger effect = lower value 0.999 | locus YER167W, strain BCK2, stronger effect = lower value 0.991 | locus YFR010W, strain ubp6, stronger effect = lower value 0.968 | locus YGL078C, strain dbp3, stronger effect = lower value 0.986 | locus YGL086W, strain mad1, stronger effect = lower value 1 | locus YGL167C, strain pmr1, stronger effect = lower value 0.987 | locus YGL173C, strain kem1, stronger effect = lower value 0.983 | locus YGL227W, strain vid30, stronger effect = lower value 0.996 | locus YGL240W, strain doc1, stronger effect = lower value 1 | locus YGL248W, strain PDE1, stronger effect = lower value 1.02 | locus YGL253W, strain hxk2, stronger effect = lower value 0.984 | locus YGR135W, strain pre9, stronger effect = lower value 0.966 | locus YGR252W, strain gcn5, stronger effect = lower value 1.04 | locus YHR013C, strain ard1, stronger effect = lower value 0.909 | locus YHR027C, strain rpn1, stronger effect = lower value 0.985 | locus YHR030C, strain SLT2, stronger effect = lower value 0.99 and 0.965 | locus YHR079C, strain IRE1 (second series), stronger effect = lower value 0.984 | locus YHR079C, strain IRE1, stronger effect = lower value 0.972 | locus YHR094C, strain hxt1, stronger effect = lower value 0.994 | locus YHR129C, strain ARP1, stronger effect = lower value 0.994 | locus YHR142W, strain chs7, stronger effect = lower value 0.944 | locus YHR200W, strain rpn10, stronger effect = lower value 0.972 | locus YIL066C, strain RNR3, stronger effect = lower value 1.01 | locus YIL073C, strain SPO22, stronger effect = lower value 0.897 | locus YIL125W, strain kgd1, stronger effect = lower value 0.989 | locus YIR030C, strain dcg1, stronger effect = lower value 0.985 | locus YJL092W, strain hpr5, stronger effect = lower value 0.981 | locus YJL095W, strain BCK1 (second series), stronger effect = lower value 0.986 | locus YJL095W, strain BCK1, stronger effect = lower value 1.04 and 0.965 | locus YJL115W, strain asf1, stronger effect = lower value 0.982 | locus YJL129C, strain trk1, stronger effect = lower value 0.988 | locus YJL134W, strain LCB3, stronger effect = lower value 0.998 | locus YJL154C, strain vps35, stronger effect = lower value 1.01 | locus YJL164C, strain tpk1, stronger effect = lower value 0.989 | locus YJL166W, strain qcr8, stronger effect = lower value 0.953 | locus YJL168C, strain set2, stronger effect = lower value 0.993 | locus YJL187C, strain SWE1 (second series), stronger effect = lower value 1.04 | locus YJL187C, strain SWE1, stronger effect = lower value 0.976
